Values joined by “and” are separate entries in the source; they are usually repeats but may differ in a detail not shown here. Equal entries are not always repeated. Inconclusive results are not listed. Where a call stands in place of a potency, no number is given. Active and inactive are the calls of the source. Unless noted, how the calls were made is not given here.

Nuclear receptor subfamily 1 group I member 2 (Rattus norvegicus), sequence (Q9R1A7 whole entry, looked up): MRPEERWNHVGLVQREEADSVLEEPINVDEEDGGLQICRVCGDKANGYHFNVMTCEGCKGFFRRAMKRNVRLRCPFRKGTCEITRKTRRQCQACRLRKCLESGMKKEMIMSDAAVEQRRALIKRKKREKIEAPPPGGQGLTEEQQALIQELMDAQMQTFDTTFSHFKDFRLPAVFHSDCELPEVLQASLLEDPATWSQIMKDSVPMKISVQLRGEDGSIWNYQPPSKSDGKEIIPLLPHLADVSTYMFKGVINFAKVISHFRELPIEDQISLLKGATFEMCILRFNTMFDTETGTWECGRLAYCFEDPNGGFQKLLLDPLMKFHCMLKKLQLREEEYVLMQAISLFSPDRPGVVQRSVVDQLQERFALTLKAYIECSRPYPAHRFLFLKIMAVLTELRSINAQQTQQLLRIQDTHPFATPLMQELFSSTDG

Test system in the first assay: not listed separately
The assay can be described thus: qHTS assay for cell viability of the p53RE-bla HCT-116 cell line (AID 743292; active means well fitted cell-killing curve with a large enough effect; further: nearly all actives have a fitted effect of over 55% in size). To be noted: p53RE-bla HCT-116 viability, ATP luminescence, 16 h; series mostly up to 95 µM. The method in brief:
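CellSensor p53RE-bla HCT-116 cells, 4,000/well, preincubated 5 h at 37 C, then exposed to compounds in DMSO for 16 h at 37 C. Viability read as CellTiter-Glo luminescence (intracellular ATP) after 30 min at room temperature.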
(In general: Quantitative high-throughput screening tests each substance at several concentrations.)
On to `CC(C)OC(=O)Nc1cccc(Cl)c1`, for which the Potency entry was “inactive”.
Same read-out and setting: then `CNC(=O)Oc1cccc2c1OC(C)(C)O2`, with “inactive”; and `CCS(=O)CCSP(=O)(OC)OC` (configuration not stated), with “inactive”; and `COP(N)(=O)SC` (configuration not stated), with “inactive”.
Same read-out and setting: the result for `CC(C)(C)C(=O)C(Oc1ccc(Cl)cc1)n1cncn1` (configuration not stated) reads “inactive”; that for `CC(C)N1C(=O)c2ccccc2NS1(=O)=O`, “inactive”; that for `O=C(O)COc1cc(Cl)c(Cl)cc1Cl`, “inactive”.
Still for that read-out and setting: then `CCC(=O)Nc1ccc(Cl)c(Cl)c1`, with “inactive”; and `CNC(=O)CSP(=S)(OC)OC`, with “inactive”; and `N#Cc1c(Cl)cccc1Cl`, with “inactive”.
As for `COc1nc(NC(C)C)nc(NC(C)C)n1`, the Potency entry was “inactive”.
Take `CCc1cccc(C)c1N(C(=O)CCl)C(C)COC` (configuration not stated): the Potency entry is “inactive”.
Same read-out and setting: then `CNC(=O)Oc1ccccc1OC(C)C`, with “inactive”.

A further assay concerns the target Nuclear receptor subfamily 1 group I member 2 (Rattus norvegicus) (UniProt Q9R1A7). Description: qHTS assay for small molecule activators of the rat pregnane X receptor (rPXR) signaling pathway (AID 651751). To be noted: rPXR reporter cells, luciferase (One-Glo), 24 h.
Take `CNC(=O)Oc1cccc2c1OC(C)(C)O2`: the max response was 2.1% (inactive).
The same measure, in the same setting: then `CCS(=O)CCSP(=O)(OC)OC` (configuration not stated), with -2.51% (inactive); and `COP(N)(=O)SC` (configuration not stated), with -2.32% (inactive) and -2.07% (inactive); and `CC(C)N1C(=O)c2ccccc2NS1(=O)=O`, with -1.76% (inactive).
For the compound `O=C(O)COc1cc(Cl)c(Cl)cc1Cl`, the max response was -2.98% (inactive).
Still for that read-out and setting: the result for `CCC(=O)Nc1ccc(Cl)c(Cl)c1` reads 6.65% (inactive); that for `CNC(=O)CSP(=S)(OC)OC`, -3.03% (inactive) and -0.565% (inactive).
As to `N#Cc1c(Cl)cccc1Cl`, the max response is 2.13% (inactive).
Same read-out and setting: the result for `COc1nc(NC(C)C)nc(NC(C)C)n1` reads -2.09% (inactive); that for `CCc1cccc(C)c1N(C(=O)CCl)C(C)COC` (configuration not stated), 14% (inactive).
The same measure, in the same setting: then `CNC(=O)Oc1ccccc1OC(C)C`, with -0.132% (inactive).

Test system in a further assay: not listed separately
Description: qHTS assay for small molecule activators of the human pregnane X receptor (PXR) signaling pathway (AID 720659). To be noted: DPX-2 HepG2 CYP3A4-luciferase, 24 h; series mostly up to 92.3 µM.
Turning to `CCS(=O)CCSP(=O)(OC)OC` (configuration not stated), the compound was called inactive.
Still for that read-out and setting: then `COP(N)(=O)SC` (configuration not stated), with “inactive”; and `CC(C)N1C(=O)c2ccccc2NS1(=O)=O`, with “inactive”; and `CCC(=O)Nc1ccc(Cl)c(Cl)c1`, with “inactive”.
As to `CNC(=O)CSP(=S)(OC)OC`, the outcome was inactive.
As for `N#Cc1c(Cl)cccc1Cl`, the compound was called inactive.
Take `COc1nc(NC(C)C)nc(NC(C)C)n1`: the compound was called inactive.
With `CNC(=O)Oc1ccccc1OC(C)C`, the outcome was inactive.

These data come from PubChem BioAssay (NCATS).
